Screening data as filed in PubChem BioAssay.
HepG2 tox: qHTS for Inhibitors of TGF-b: Cytotox Counterscreen; HepG2 CAGA-GFP viability, ATP luminescence, 18 h; AID 588856, 2011; 0.76% of 410,000 active; Potency, µM (series often up to 46.1 µM), inactives show at the highest dose activity change, negative = cytotoxicity, usual class: cytotoxic
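CellTiter-Glo luminescence gave cytotoxicity after 18 hours at 37 degrees C. The cells were HepG2 CAGA-GFP in 1% FBS DMEM, stimulated with 500 pg/mL TGF-beta after compound addition. %Activity was normalised to no-cell wells (complete cell-killing) and DMSO (no toxicity), and curves were fitted and classified.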
DT40 TDP1 CPT: qHTS for Inhibitors of human tyrosyl-DNA phosphodiesterase 1 (TDP1): qHTS in cells in presence of CPT. Potency, µM (highest dose often 46.2 µM), for inactives: at the highest dose activity change, negative = growth inhibition, usual class: inhibitors. 12% of 420,000 active. chicken DT40 Tdp1-/-;hTDP1 cells + 20 nM CPT, ATP luminescence, 48 h; note: % is set by controls: 0 for no effect and ±100 for the full control effect; nearly all actives have a fitted effect of over 55% in size
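Cell growth measured by CellTiter-Glo luminescence after a minimum 48 h, 37 C compound exposure with 20 nM CPT in Tdp1-knockout DT40 cells stably expressing hTDP1, seeded 400/well; qHTS titration format.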
S2 tox: Viability Counterscreen for Primary qHTS for Inhibitors of ATXN expression; S2 cells (HEK-293 line with an ATXN2-luciferase reporter) viability, CellTiter-Fluor protease fluorescence, 24 h; Potency, µM (doses to about 56.7 µM), actives largely listed as cytotoxic; 0.49% of 400,000 active; note: nearly all actives have a fitted effect of over 40% in size
TDP1 cell noCPT: qHTS for Inhibitors of human tyrosyl-DNA phosphodiesterase 1 (TDP1): qHTS in cells in absence of CPT; DT40 Tdp1-/- hTDP1 cells, no CPT, ATP luminescence, 48 h; Potency, µM (highest dose often 46.2 µM), inactives show at the highest dose activity change, negative = growth inhibition, hits mostly inhibitors; 15% of 420,000 active; note: % is set by controls: 0 for no effect and ±100 for the full control effect; nearly all actives have a fitted effect of over 55% in size
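Chicken DT40 Tdp1-/- cells complemented with human TDP1, screened without camptothecin (DMSO vehicle only), 400 cells/well. Compounds pin-transferred, cells incubated at 37 °C for at least 48 hr. Growth read as ATP-dependent luminescence (CellTiter-Glo, 30 min at RT).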
ATXN2 expr inh: Primary qHTS for Inhibitors of ATXN expression | Potency, µM (series often up to 57 µM), for inactives: top-dose activity change, negative = inhibition, usual class: inhibitors | HEK-293 ATXN2-luciferase reporter, luminescence, 24 h | 0.72% of 360,000 active; note: % is set by controls: 0 for no effect and ±100 for the full control effect; nearly all actives have a fitted effect of over 55% in size
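qHTS (up to 57 uM final) was run with 24 h compound exposure of reporter cells at 37 °C. Each well was multiplexed: SteadyGlo luminescence measured ATXN2-luciferase expression after a fluorogenic Gly-Phe-AFC viability readout (25 uM final).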
TGFb inhibitor: qHTS for Inhibitors of TGF-b; HepG2 CAGA-GFP TGF-b/SMAD3 reporter, GFP fluorescence, 18 h; TGF-beta stimulated, 500 pg/mL final; Potency, µM (highest dose often 46.1 µM), for the others: at the highest dose activity, negative = inhibition, actives largely listed as inhibitors; 1.2% of 410,000 active; note: % is set by controls: 0 for no effect and ±100 for the full control effect; nearly all actives have a fitted effect of over 65% in size
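TGF-beta reporter screen: HEPG2 CAGA-GFP, 1% FBS, 500 pg/mL TGF-beta final, 18 h; per-cell GFP summed per well; curves fitted and categorized by class.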
* marks the source's active call; other numbers are inactive results; i = inactive; ? = inconclusive; nt = no result shown; [ ] = another dose, or the depositor's remark. Shown are actives, neighbours in structure and some others; about 17% of the full set was active somewhere. Calls come from the whole dose curve; as a rule, active = well fitted curve in the direction sought with a large enough effect; inconclusive = small, poorly fitted or top-dose-only effect, or another doubt; inactive = no such curve, though single readings can be large; an effect the other way counts as inactive or inconclusive. Potency is the fitted concentration of half-maximal effect.

SMILES	HepG2 tox	DT40 TDP1 CPT	S2 tox	TDP1 cell noCPT	ATXN2 expr inh	TGFb inhibitor
COc1cc(NC(=O)CSc2ccccc2)c(C(=O)O)cc1OC	2%	-14%	i	-13%	-3%	3%
COc1ccc2nc(NC(=O)C3CCN(S(=O)(=O)c4cccs4)CC3)sc2c1	-25%	23µM*	i	29µM*	?	?
O=C1CN(C(=O)c2ccc(S(=O)(=O)N3CCCC3)cc2)C(c2ccccc2)c2cc(F)ccc2N1 (centres undefined)	-93%	?	i	?	-2%	-5%
Cc1ccc(NC(=O)C2CCN(S(=O)(=O)c3cc([N+](=O)[O-])ccc3Cl)CC2)nc1	-14%	16µM*	?	15µM*	nt	?
CC1Cc2cc(S(=O)(=O)CCC(=O)Nc3ccc(F)cc3Cl)ccc2N1C(=O)C1CC1 (centres undefined)	-15%	23µM*	nt	13µM*	nt	-30%
COc1ccc(S(=O)(=O)NC2CCc3ccccc32)cc1OC (centres undefined)	-1%	-16%	i	-11%	-16%	-7%
COc1ccc(NC2CCCN(C(=O)CCN3CCOCC3)C2)cc1 (centres undefined)	-57%	-7%	i	-13%	nt	-8%
COc1ccc(C2CC(c3ccc(C(F)(F)F)cc3)=NN2c2ccc(S(N)(=O)=O)cc2)cc1 (centres undefined)	-103%	18µM*	nt	?	?	?
COc1ccc(Nc2nc(N3CCN(S(C)(=O)=O)CC3)nc3ccccc23)c(OC)c1	-15%	?	i	?	-2%	-1%
COC(=O)C1=C(C)N(CC2CC2)C(=O)N[C@H]1c1ccc(Br)cc1	-11%	23µM*	?	?	-21%	-5%
O=C(COC(=O)CNC(=O)c1ccccc1F)Nc1cccnc1Cl	-3%	-13%	i	1%	1%	-1%
CC(=O)N1c2ccc(S(=O)(=O)NCC3CCC(C(=O)NC4CCCCC4)CC3)cc2CC1C (centres undefined)	-14%	-19%	i	2.9µM*	nt	-10%
COc1ccc(OC)c(S(=O)(=O)N/N=C\c2cn(CC(N)=O)c3ccccc23)c1	0%	13µM*	i	?	-10%	18%
O=C(Cn1cncn1)NCC1Cc2cc(-c3ccsc3)cc(Cl)c2O1 (centres undefined)	nt	5%[9.04 µM]	i	-15%	nt	nt
Cc1ccc(Cc2c(-c3ccc(F)cc3)nc3cc(C)ccn23)cc1	-37%	?	28µM*	16µM*	-26%	?
O=C(Nc1cccnc1)c1ccc2nc(-c3ccccc3)c(-c3ccccc3)nc2c1	-29%	23µM*	i	15µM*	-25%	-4%
Cc1nc(-c2cccc(NC(=O)c3ccc(-n4cccn4)cc3)c2)cs1	-12%	15µM*	i	10µM*	-7%	?
O=C(NC1=NCCS1)c1cc(-c2cccnc2)nc2ccccc12	-3%	16µM*	i	21µM*	-23%	18%
COC(=O)c1ccc(CSc2ncnc3c2nnn3-c2ccc(F)cc2)o1	8%	-9%	i	-13%	-3%	-6%
O=C(c1ccncc1)N1CCC2(CCC(CNC(=O)C3(N4CCOCC4)CCCCC3)O2)CC1 (centres undefined)	nt	5%[9.04 µM]	i	-5%	nt	nt
O=C(Nc1ccc(Cl)cc1Cl)c1cc(S(=O)(=O)N2CCN(c3ccccc3F)CC2)ccc1F	1%	9.2µM*	nt	8.2µM*	nt	-14%
CCOC(=O)C1CCCN(c2nc3ccccc3nc2C(C#N)C(=O)OCC)C1 (centres undefined)	-14%	?	i	23µM*	10%	?
O=C(COc1ccc(C(=O)c2ccccc2)cc1)Nc1cccnc1	-12%	5.2µM*	i	2.9µM*	?	-18%
